Screens: PubChem, National Center for Advancing Translational Sciences (NCATS)
Compounds with a hit are over-represented: about 18% of the library has one in this group of screens.
Gal4-VP16 FLuc: VP16 counterscreen qHTS for inhibitors of ROR gamma transcriptional activity | Potency, µM (doses to about 53.6 µM), inactives show at the top dose activity, negative = inhibition, actives largely listed as inhibitors | 310,000 compounds, 3.5% hits | Drosophila S2 Gal4-VP16 UAS-luciferase, luminescence, 20 h;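 further: Gal4-VP16 expression switched on by copper sulfate through the metallothionein promoter; potency means the concentration at half of the fitted maximal effect; nearly all actives have a fitted effect of over 50% in size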
TDP1 cell noCPT: qHTS for Inhibitors of human tyrosyl-DNA phosphodiesterase 1 (TDP1): qHTS in cells in absence of CPT | DT40 Tdp1-/- hTDP1 cells, no CPT, ATP luminescence, 48 h | Potency, µM (highest dose often 46.2 µM), for the others: top-dose activity change, negative = growth inhibition, usual class: inhibitors | 420,000 compounds, 15% hits; further: potency means the concentration at half of the fitted maximal effect; nearly all actives have a fitted effect of over 55% in size
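DT40 Tdp1-/-;hTDP1 cells, no CPT (DMSO vehicle only), 400 cells/well; compounds pin-transferred; ≥48 hr, 37 °C; CellTiter-Glo 30 min RT dark, luminescence read.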
RORg inh: qHTS for inhibitors of ROR gamma transcriptional activity | Nuclear receptor ROR-gamma (Mus musculus), P51450 | Drosophila S2 Gal4-RORgamma UAS-luciferase reporter, 20 h | Potency, µM (top dose mostly 53.6 µM), for the others: top-dose activity change, negative = inhibition, most hits filed as inhibitors | 310,000 compounds, 5.4% hits | AID 2551, 2010; further: potency means the concentration at half of the fitted maximal effect; nearly all actives have a fitted effect of over 60% in size
Target sequence (P51450 whole entry, looked up, the tested form may be a part): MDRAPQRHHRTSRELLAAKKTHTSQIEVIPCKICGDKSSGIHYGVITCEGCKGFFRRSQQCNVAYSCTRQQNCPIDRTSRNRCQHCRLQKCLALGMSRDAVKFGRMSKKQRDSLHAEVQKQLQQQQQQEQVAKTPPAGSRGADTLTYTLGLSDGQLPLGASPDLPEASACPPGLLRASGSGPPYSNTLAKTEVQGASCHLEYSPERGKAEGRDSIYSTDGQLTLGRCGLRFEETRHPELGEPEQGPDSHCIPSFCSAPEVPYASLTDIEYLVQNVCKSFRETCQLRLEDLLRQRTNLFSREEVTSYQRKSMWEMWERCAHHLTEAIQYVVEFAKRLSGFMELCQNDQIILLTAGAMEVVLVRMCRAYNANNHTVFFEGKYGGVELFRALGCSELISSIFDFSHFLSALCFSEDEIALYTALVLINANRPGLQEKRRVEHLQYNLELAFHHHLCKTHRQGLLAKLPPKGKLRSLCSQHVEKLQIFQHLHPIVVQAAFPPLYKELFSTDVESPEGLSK
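Luciferase reporter read in Schneider cells carrying Gal4-RORγ (mouse) and UAS-Photinus luciferase; cells given compound 1 h before 700 uM copper sulfate induction, then incubated 20 h at ambient temperature.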
LDHA inh: qHTS assay for inhibitors of human lactate dehydrogenase; L-lactate dehydrogenase A chain (Homo sapiens), P00338; 480,000 compounds, 0.15% hits; activity change, % (values are at about 110 or 230 µM); AID 1347041, 2019; purified LDHA, NADH/diaphorase-resazurin fluorescence; hits give low values; in the data active means activity change below about -30%; inconclusive means mostly about -25% to -30%;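 further: plate controls were DMSO wells for no effect and wells without enzyme for full effect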
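LDH5 2 nM; NADH 0.06 mM, pyruvate 0.2 mM; 200 mM Tris pH 7.4, EDTA, Tween-20; 5 min RT. Detection: diaphorase 0.133 mg/mL + resazurin 37 µM, fluorescence ex540/em590 at 0 and 20 min; normalized to enzyme-free and DMSO wells.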
IL1B secr inh: qHTS for Inhibitors of Inflammasome Signaling: IL-1-beta AlphaLISA Primary Screen; THP-1 LPS/ATP IL-1B secretion, AlphaLISA, 16 h; hits give low values; activity change, % at 57.5 µM; 360,000 compounds, 4.7% hits; AID 743279, 2014; in the data active means activity change below about -50%; inconclusive means mostly about -30% to -49%
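Secreted IL-1B measured by AlphaLISA bead assay after 16 h compound exposure of THP-1 cells; compounds (final up to 57.5 uM) added 1 h before LPS (250 ng/mL) and ATP (1.25 mM) stimulation; lower signal means less secretion.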
DT40 TDP1 CPT: qHTS for Inhibitors of human tyrosyl-DNA phosphodiesterase 1 (TDP1): qHTS in cells in presence of CPT. chicken DT40 Tdp1-/-;hTDP1 cells + 20 nM CPT, ATP luminescence, 48 h. Potency, µM (doses to about 46.2 µM), for the others: at the highest dose activity change, negative = growth inhibition, most hits filed as inhibitors. 420,000 compounds, 12% hits. AID 686979, 2013; further: potency means the concentration at half of the fitted maximal effect; nearly all actives have a fitted effect of over 55% in size
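Cell growth measured by CellTiter-Glo luminescence after a minimum 48 h, 37 C compound exposure with 20 nM CPT in Tdp1-knockout DT40 cells stably expressing hTDP1, seeded 400/well; qHTS titration format.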
Active calls of the source: *; ? = inconclusive; · = no result shown; [ ] = dose if it differs, or a comment. Unless noted, the call rests on the fitted dose curve; in most records, active means well fitted curve in the direction sought with a large enough effect; inconclusive means small, poorly fitted or top-dose-only effect, or another doubt; inactive means no such curve, though single readings can be large; an effect the other way counts as inactive or inconclusive. Unless noted, on the % scale 0 is the no-effect control and ±100 the full control effect.

SMILES	Gal4-VP16 FLuc	TDP1 cell noCPT	RORg inh	LDHA inh	IL1B secr inh	DT40 TDP1 CPT
Cc1cccc(C(=O)NCC(c2ccco2)N2CCc3ccccc32)c1 (stereo unspecified)	·	15µM*	·	-2	-58*	?
COc1ccc(C)cc1NC(=O)Cn1c(C(=O)c2cccc(F)c2)nc2ccccc21	·	·	·	-3	·	·
COc1ccc(N(CC(=O)N2CCN(c3ccc(Cl)cc3)CC2)S(=O)(=O)c2c(C)n[nH]c2C)cc1	-26%	?	?	-10	-62*	?
CCc1ccccc1Nc1nn2c(=O)c3ccc(C(=O)NC(C)C)cc3nc2s1	·	-28%	·	-12	·	-17%
CCOc1ccc(-c2cc(C(=O)NCc3ccccc3)c3c(-c4ccc(CC)cc4)[nH]nc3n2)cc1	·	?	·	-8	·	21µM*
O=C(c1ccccc1)N1CCc2cc(CNS(=O)(=O)c3ccccc3Cl)ccc21	·	0.92µM*	·	-5	·	1.3µM*
COc1ccc(Nc2ncnc3c2cnn3-c2ccc(C)cc2)cc1Cl	·	23µM*	·	2	·	?
S=C1NCN(Cc2ccco2)CN1CCc1ccccc1	11µM*	?	2.2µM*	0	-2	?
CCOc1ccccc1N1CC(C(=O)Nc2ccc(S(=O)(=O)N3CCCCC3)cc2)CC1=O (stereo unspecified)	·	13µM*	·	0	2	13µM*
O=C(COC(=O)c1ccc(-c2nnc(-c3ccccc3)o2)cc1)c1ccc(F)cc1	·	·	·	6	·	·
O=C(Nc1ccccc1Br)C1CC2CCCC(C1)C2=O (stereo unspecified)	·	·	·	7	·	·
C=CCNC(=O)NC(=O)CN(CC)Cc1cccs1	·	·	·	0	·	·
COc1cc(C)cc2oc(=O)c(CC(=O)NCCCOC(C)C)c(C)c12	·	·	·	10	·	·
Cc1cc(C)cc(N(CCC#N)C(=O)CSc2ncnc3sccc23)c1	·	?	·	2	?	?
C#CCOc1ccc(C2C3=C(COC3=O)Nc3cc4c(cc32)OCO4)cc1OC (stereo unspecified)	-2%	1µM*	-22%	2	45	0.82µM*
Cc1ccccc1C(=O)NC(=S)Nc1ccccc1[N+](=O)[O-]	?	-17%	6.3µM*	-5	?	-16%
Cc1ccc(N2CCN(C(=O)c3cccn4c(=O)c5ccc(Cl)cc5nc34)CC2C)cc1 (stereo unspecified)	·	2%	·	4	·	-27%
Cc1ccccc1C1CC(=O)NC2=C1C(=O)CC(C)(C)C2 (stereo unspecified)	·	·	·	4	·	·
CC(=O)c1ccc(NC(=O)c2ccc(Cl)cc2N2CCCC2=O)cc1	·	·	·	0	·	·
COC(=O)/C(C#N)=C/c1ccc(-c2ccc(Br)cc2)o1	·	·	·	0	·	·
COc1ccccc1OCCNC(=O)c1cccc(S(=O)(=O)N2CCN(Cc3ccccc3)CC2)c1	·	?	·	0	-23	18µM*
O=[N+]([O-])c1ccc(C=NN2CCOCC2)s1	·	?	·	3	5	21µM*
CC(C)CCC(CC(C)O)C(=O)NNC(=S)Nc1ccccc1 (stereo unspecified)	-8%	9%	-30%	-14	-16	9%
Cc1cc(F)ccc1S(=O)(=O)N1CCCOC1CNC(=O)C(=O)NCCc1c[nH]c2ccccc12 (stereo unspecified)	-17%	?	33%	-7	?	16µM*
COc1cc(NC(=O)c2cnc(SC)nc2C(F)(F)F)cc(OC)c1	·	·	·	5	·	·
